Among the test systems are SR leukemia; OVCAR-8 ovarian; OVCAR-5 ovarian; OVCAR-4 ovarian; IGROV1 ovarian; OVCAR-3 ovarian; HS 578T breast; NCI/ADR-RES ovarian; T-47D breast; BT-549 breast; MDA-MB-435 melanoma; SW-620 colon; MCF7 breast; HCT-116 colon; HCC-2998 colon; KM12 colon; RPMI-8226 leukemia; SK-OV-3 ovarian.
Holding throughout (test): NCI-60 one-dose screen, 48 h (100 = growth as untreated, 0 = no growth, -100 = all killed)
Common to all, as to details: 10 µM unless noted

Experimental findings from PubChem BioAssay (NCI) are described below.

SMILES strings stand for the structures. This is part of a sample that, as a whole, favours compounds with a hit. Of some 83,000 tested, about 20% had one in any assay.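 Percent growth is the endpoint: 0 to 100 indicates growth inhibition (40 means 60% inhibition), 0 means no net growth, and negative values indicate cell death.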 A number with no mark means an inactive call. The source made the active and inactive calls. The calls were made as follows: active = growth percent below 10; inactive = the rest.

As to `O=C1Nc2ccccc2/C1=N/N=C/c1ccc(OC2OC(CO)C(O)C(O)C2O)cc1` (configuration not stated), the growth is 116% with SR leukemia; 102% in the assay with OVCAR-8 ovarian; 98.2% in the assay on OVCAR-5 ovarian; 115% in the assay with OVCAR-4 ovarian; 116% in the assay with IGROV1 ovarian; 113% with OVCAR-3 ovarian. Besides, the growth in the assay with HS 578T breast was 98.9%; in the assay on NCI/ADR-RES ovarian, 106%; in the assay on T-47D breast, 105%; in the assay on BT-549 breast, 109%; with MDA-MB-435 melanoma, 106%; in the assay on SW-620 colon, 101%. For the same compound, the growth in the assay with MCF7 breast was 103%; with HCT-116 colon it was 107%; in the assay with HCC-2998 colon, 115%; in the assay on KM12 colon, 110%.
As to `N#C/C(=C\c1ccc2c(c1)OCO2)n1nnc2ccccc21`, the growth in the assay on SR leukemia was 28%; with OVCAR-8 ovarian, 17.7%; in the assay with OVCAR-5 ovarian it was -17.5% (active); in the assay with OVCAR-4 ovarian, 34.2%; with IGROV1 ovarian, 4.33% (active); in the assay on OVCAR-3 ovarian, -69% (active). Besides, the growth with HS 578T breast is -4.27% (active); in the assay with NCI/ADR-RES ovarian it was 6.26% (active); in the assay on T-47D breast, 26.2%; in the assay on BT-549 breast it was 30.3%; with MDA-MB-435 melanoma it was -69.1% (active); in the assay on SW-620 colon, 12%. The growth in the assay on MCF7 breast is 10.3%; with HCT-116 colon, 5.72% (active); in the assay with HCC-2998 colon, -9.93% (active); with KM12 colon it was -16.2% (active).
On to `COc1cc(-c2ccc(-c3ccc(C(=N)N)nc3)s2)cc(OC)c1OC`, for which the growth is 6.31% (active) in the assay on SR leukemia; 57.2% with OVCAR-8 ovarian; 81% in the assay with OVCAR-5 ovarian; 60.9% with OVCAR-4 ovarian; 62.5% in the assay on IGROV1 ovarian; 64.4% in the assay with HS 578T breast. Moreover, the growth is 66.2% in the assay on T-47D breast; 89.8% with BT-549 breast; 37.1% in the assay on MDA-MB-435 melanoma; 29.2% in the assay with SW-620 colon; -1.33% (active) with MCF7 breast; 0.952% (active) in the assay with HCT-116 colon. The figures for the growth in the assay on HCC-2998 colon and in the assay on KM12 colon were 12.1% and 49.1%, respectively.
For `N#C/C(=C\c1ccc(Br)cc1)n1nnc2cc(Cl)c(Cl)cc21`, the growth in the assay on SR leukemia was 10%; in the assay with OVCAR-8 ovarian, 22.2%; in the assay on OVCAR-5 ovarian, 46.2%; in the assay on OVCAR-4 ovarian, 21.6%; in the assay on IGROV1 ovarian, 23.3%; in the assay with OVCAR-3 ovarian it was 5.17% (active). Also, the growth in the assay with HS 578T breast is 51.3%; in the assay on T-47D breast, 18%; in the assay with BT-549 breast, 22.5%; in the assay on MDA-MB-435 melanoma it was -18.2% (active); with SW-620 colon it was 19.2%; in the assay on MCF7 breast, 6.51% (active). In addition, the growth with HCT-116 colon is 22.2%; in the assay on HCC-2998 colon, 35.3%.
As to `N=C(N)c1ccc(-c2ccc(-c3ccc(Cl)cn3)s2)cc1`, the growth with SR leukemia was 6.63% (active); in the assay with OVCAR-8 ovarian it was 38%; in the assay with OVCAR-5 ovarian, 52.2%; in the assay on OVCAR-4 ovarian, 40%; in the assay with IGROV1 ovarian, 14.4%; in the assay with OVCAR-3 ovarian, 4.7% (active). For the same compound, the growth in the assay on NCI/ADR-RES ovarian is 62.4%; with T-47D breast it was 55.4%; in the assay with BT-549 breast, 82.6%; in the assay on MDA-MB-435 melanoma, -52.6% (active); with SW-620 colon, -28.3% (active); in the assay with MCF7 breast it was -44.4% (active). Also, the growth in the assay on HCT-116 colon was -67.6% (active); in the assay with HCC-2998 colon it was -61.5% (active); in the assay with KM12 colon, 1.88% (active).
On to `CC(C)(C)c1ccc(C(=O)Nc2sc3c(c2C(N)=O)CCC(=O)C3)cc1`, for which the growth with SR leukemia is 11.1%; with OVCAR-8 ovarian, 8.88% (active); in the assay on OVCAR-5 ovarian, 12.3%; with OVCAR-4 ovarian, -91.1% (active); with IGROV1 ovarian, -21.6% (active); in the assay on HS 578T breast, -12% (active). For the same compound, the growth in the assay on T-47D breast was -13.7% (active); with BT-549 breast, -10.3% (active); with MDA-MB-435 melanoma it was -45.2% (active); in the assay on SW-620 colon it was -36.7% (active); in the assay with MCF7 breast, 3.05% (active); with HCT-116 colon, -30.5% (active). Moreover, the figures for the growth in the assay with HCC-2998 colon and in the assay with KM12 colon were 17.1% and -55.6% (active), respectively.
As for `O=C1Nc2ccccc2/C1=N/N=C/c1c[nH]c2ccccc12`, the growth in the assay on SR leukemia was 67%; in the assay on OVCAR-5 ovarian, 81.6%; in the assay with OVCAR-4 ovarian it was 59.9%; with IGROV1 ovarian, 35.7%; in the assay on OVCAR-3 ovarian it was 69.5%; with HS 578T breast it was 15%. Also, the growth in the assay with NCI/ADR-RES ovarian was 91%; in the assay with T-47D breast, 61%; with BT-549 breast, 92.7%; with MDA-MB-435 melanoma, 73.8%; with SW-620 colon, 71.5%; in the assay with MCF7 breast, 72.5%. Besides, the growth with HCT-116 colon is 72.4%; in the assay on HCC-2998 colon, 101%; in the assay on KM12 colon it was 28.5%.
Take `CC(C)n1nc(C#Cc2cccc3cc(-c4cccc(C(F)(F)F)c4)ncc23)c2c(N)ncnc21`: the growth in the assay on RPMI-8226 leukemia was 57.1%; in the assay on OVCAR-8 ovarian it was 41.1%; in the assay on OVCAR-5 ovarian, 86.1%; with OVCAR-4 ovarian it was 78.8%; with SK-OV-3 ovarian it was 91%; in the assay on IGROV1 ovarian it was 72%. Moreover, the growth in the assay with OVCAR-3 ovarian is 91.2%; in the assay on HS 578T breast it was 65.2%; with NCI/ADR-RES ovarian it was 82%; in the assay with BT-549 breast it was 97.7%; with MDA-MB-435 melanoma, 67.3%; in the assay on SW-620 colon, 71.8%. The growth was 75.7% with MCF7 breast, 31.4% with HCT-116 colon, 98.1% in the assay with HCC-2998 colon and 60.9% with KM12 colon.
`COc1ccc(Nc2ncc(Br)c(NCCCNC(=O)C3CCC3)n2)cc1`: the growth is 40.1% in the assay on RPMI-8226 leukemia; 28.6% in the assay with OVCAR-8 ovarian; 31.1% with OVCAR-5 ovarian; -0.243% (active) with OVCAR-4 ovarian; 10.6% with SK-OV-3 ovarian; 14.5% in the assay on IGROV1 ovarian. Besides, the growth was 31.6% with OVCAR-3 ovarian; -15.7% (active) in the assay with HS 578T breast; 47.4% in the assay with NCI/ADR-RES ovarian; -33.9% (active) with BT-549 breast; 53.8% in the assay on MDA-MB-435 melanoma; 29.1% in the assay on SW-620 colon. In addition, the growth was 41.1% with MCF7 breast, 5.88% (active) in the assay on HCT-116 colon, 42.4% with HCC-2998 colon and 15.2% with KM12 colon.
With `CCO/C=N/C1=C(C#N)C(c2ccc(OC)cc2)c2c(c3ccccc3n(C)c2=O)O1` (configuration not stated), the growth was 102% with RPMI-8226 leukemia; 104% in the assay on OVCAR-8 ovarian; 100% in the assay with OVCAR-5 ovarian; 98.8% in the assay on OVCAR-4 ovarian; 99.9% with SK-OV-3 ovarian; 101% in the assay on IGROV1 ovarian. Moreover, the growth in the assay with OVCAR-3 ovarian was 114%; in the assay with HS 578T breast, 107%; with NCI/ADR-RES ovarian it was 108%; with T-47D breast, 101%; in the assay on BT-549 breast it was 117%; in the assay on MDA-MB-435 melanoma, 107%. The growth was 101% in the assay with SW-620 colon, 94.8% in the assay on MCF7 breast, 102% in the assay with HCT-116 colon and 106% in the assay with HCC-2998 colon.
